Results taken from PubChem BioAssay AID1224853 (National Center for Advancing Translational Sciences (NCATS), 2016).
Inconclusive results are not listed. Active and inactive are the calls of the source. The call rests on the fitted dose curve; in most records, active means well fitted inhibition curve with a large enough effect; inconclusive means small, poorly fitted or top-dose-only effect; inactive means no such curve, though single readings can be large or run the other way.

Test: Confirmation assay for measurement of the activity of small molecule inhibitors on Zika virus induced Caspase-3 activity in human astrocytoma cells
Details: SNB-19 ZIKV-induced caspase-3/7, luminescence, 6 h; series mostly up to 46.1 µM; activity change, negative = inhibition: at the top concentration
Source text: National Center for Advancing Translational Sciences [NCATS] Johns Hopkins University School of Medicine Florida State University Assay Overview: Increase in the Caspase-3 activity indicates an activation of apoptosis cell death pathway caused by Zika virus infection in certain types of neuronal cells including human neural progenitor cells (hNPCs), astrocytes, and astrocytoma cell line (SNB-19). This cell-based caspase-3 activity assay measures the increased caspase-3 activity in the astrocytoma cell line (SNB-19) after a 6-hour Zika virus infection with a luminescence readout. A decrease in the luminescence signal in this assay by small molecule treatment indicates an inhibitory effect of that small molecule on the Zika virus induced caspase-3 activity that may correlate with its effect on reduction of Zika virus caused cell death.
Assay Protocol Summary: The medium for SNB-19 cells is composed of RPMI 1640 (ATCC, Cat.# 30-2001), 10% fetal bovine serum (FBS) (GE healthcare Life Sciences, Cat.# SH30071.03), and 1% Pen/Strep (Gibco, Cat.# 15140-122). A Caspase-Glo 3/7 assay kit (catalog number G8092; Promega, Madison, WI) was used to detect caspase-3 activity induced by Zika virus infection in human cells. The reagent mixture was reconstituted as described in the protocol from the manufacturer. Polystyrene tissue culture treated and PDL coated white plates were obtained from Greiner Bio-One (Monroe, NC). Cells were seeded in 384- or 1536-well assay plates and cultured at 37 C with 5% CO2 for 16 to 20 hours. The typical cell seeding density in the 1536-well plate assay is 250 cells/well in 3ul medium for SNB-19 cells in tissue culture treated plates. Compounds were added to cells and incubated for one hour before addition of ZIKV solution to cells (2 FFU/cell). After incubation at 37 C with 5% CO2 for 6 hours, the reagent mixture of Caspase-Glo 3/7 assay kit was added to each well, followed by incubation at room temperature for 30 minutes. The luminescence intensity of the assay plates was measured using a ViewLux plate reader (PerkinElmer). Data were normalized by using the cell-containing wells without ZIKV as a negative control (0% induction of caspase 3/7 activity) and wells containing ZIKV infected cells (Caspase-3 activity induced) as a positive control (100% induction of caspase 3 activity). The percentage inhibitions of the increased Caspase-3 activity by small molecule inhibitors were then calculated.

| Compound | activity change, negative = inhibition | Potency |
| --- | --- | --- |
| CC(O)CN1CCN(CC(=O)[O-])CCN(CC(=O)[O-])CCN(CC(=O)[O-])CC1.[Gd+3] (centres undefined) | 11.9% (inactive) | – |
| O=C1C=CC[C@@H]2[C@H]3CCCN4CCC[C@@H](CN12)[C@@H]34 | 18.5% (inactive) | – |
| O=c1c2ccccc2[se]n1-c1ccccc1 | – | 17.3 µM (active) |
| O=C(Nc1ccc(Br)cc1)c1cc(Br)cc(Br)c1O | – | 6.9 µM (active) |
| COC1(CS(=O)c2ccccc2)CCN(CCc2c[nH]c3ccc(F)cc23)CC1 (centres undefined) | 12.7% (inactive) | – |
| O=S(=O)(CC1CS1)c1ccc(Oc2ccccc2)cc1 (centres undefined) | -24.8% (inactive) | – |
| CC(C)N[C@@H]1CCn2c(=O)[nH]c3cccc(c32)[C@@H]1O | -1.27% (inactive) | – |
| S=C(SSC(=S)N1CCCCC1)N1CCCCC1 | -16.3% (inactive) | – |
| Cc1ccc([N+](=O)[O-])[c]2c1[O][Hg]2 | – | 10.9 µM (active) |
| CC(C)[C@H]1C(=O)N[C@H](CO)Cc2c[nH]c3cccc(c23)N1C | 2.51% (inactive) | – |
| CC(C)[N+](C)(CCC(C(N)=O)(c1ccccc1)c1ccccc1)C(C)C | 1.37% (inactive) | – |
| Oc1ccc([C@H]2CNCc3c2ccc(O)c3O)cc1O | 9.68% (inactive) | – |
| O=C1CCC[C@@H]2[C@H]3CCCN4CCC[C@@H](CN12)[C@@H]34 | 1.01% (inactive) | – |
| COP(=S)(OC)SCN1C(=O)c2ccccc2C1=O | -5.52% (inactive) | – |
